Results on 25 compounds are retold here after the supplement of paper PMC4840960.

± gives the standard deviation of the averaged measurements.

Assay [1] has as its system E18 rat cortical neuron-glia co-culture. The assay is described as follows: fiber score / MBP score (myelination specific beyond OL differentiation) (ratio); higher = more myelination-specific MBP alignment. To be noted: treatment time: 8 days (DIV5-DIV13). In outline:
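Fiber score divided by MBP score is the read-out; fiber score is continuous MBP fiber length per Olig2+ nucleus, and MBP score is thresholded MBP area × intensity per Olig2+ nucleus. Primary E18 rat cortical co-cultures were dissociated with papain and seeded at 20,000 cells/well on poly-d-lysine/laminin 96-well plates. Library compounds at 1 or 5 µM were given in myelination medium from DIV5 to DIV13, after which cells were fixed in 4 % paraformaldehyde, immunostained for MBP and Olig2 with DAPI, and imaged in four 10X fields per well in duplicate wells.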

Assay [2] shares this test system. As to the kind of experiment: myelination (MBP fiber length per Olig2+ nucleus), % of 1 µM DAPT response (DMSO = 0) (% of DAPT); higher = more myelination, active = 50 or more. The note with it: treatment time: 8 days (DIV5-DIV13). In a few lines:
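Four 10X fields in each of duplicate wells were analysed after cultures were fixed in 4 % paraformaldehyde and immunostained for MBP and Olig2, with DAPI as the nuclear counterstain. The cultures were papain-dissociated primary E18 rat cortical co-cultures at 20,000 cells/well on poly-d-lysine/laminin 96-well plates, dosed with library compounds at 1 or 5 µM in myelination medium from DIV5 to DIV13. The myelination readout was continuous straight MBP fiber length per Olig2+ nucleus, with 0.1 % DMSO set to 0 and a 1 µM positive control set to 100.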

Consider `CCN(CC)C(=O)C1(c2ccccc2)CC1CN` (stereo not given) [Milnacipran], for which the entries for the “fiber score / MBP score” value in assay [1] (1 µM) and in assay [1] (5 µM) were 0.697 and 0.817, respectively. In addition, the figures for the myelination in assay [2] (1 µM) and in assay [2] (5 µM) were -8.81 (inactive) and -7.54 (inactive), respectively.
As for `Cc1ccnc2c1NC(=O)c1cccnc1N2C1CC1` [Nevirapine], the “fiber score / MBP score” value in assay [1] (1 µM) came out at 0.687; in assay [1] (5 µM), 0.851. Moreover, the myelination is -18.6 (inactive) in assay [2] (1 µM) and -6.68 (inactive) in assay [2] (5 µM).
The like results for `Cc1ncc([N+](=O)[O-])n1CC(O)CCl` (stereo not given) [Ornidazole] were, in that order, 0.58, 0.686, -14.7 (inactive) and -1.4 (inactive).
The like results for `Nc1nc(N)nc(-c2cc(Cl)ccc2Cl)n1` [Irsogladine] were, in that order, 0.913, 0.877, -14.2 (inactive) and -20.9 (inactive).
The like results for `CN[C@@H]1[C@H](O)[C@H](NC)[C@H]2O[C@@]3(O)C(=O)C[C@@H](C)O[C@H]3O[C@@H]2[C@H]1O` [Spectinomycin] were, in that order, 0.923, 1.03, -3.04 (inactive) and -4.31 (inactive).
For `CCc1ccc(CCOc2ccc(CC3SC(=O)NC3=O)cc2)nc1` (stereo not given) [Pioglitazone], the “fiber score / MBP score” value in assay [1] (1 µM) is 0.868; in assay [1] (5 µM) it was 0.501. Moreover, the myelination in assay [2] (1 µM) was -2.52 (inactive); in assay [2] (5 µM), -17.1 (inactive).
Regarding `C[C@]12CCC(=O)C=C1CC[C@@H]1[C@@H]2C(=O)C[C@@]2(C)[C@H]1CC[C@]2(O)C(=O)CO` [Cortisone], the “fiber score / MBP score” value came out at 0.752 in assay [1] (1 µM) and 0.764 in assay [1] (5 µM). Further, the myelination in assay [2] (1 µM) was -12.4 (inactive); in assay [2] (5 µM), -10.5 (inactive).
On to `Nc1ncn([C@@H]2O[C@H](CO)[C@@H](O)[C@H]2O)c(=O)n1` [Azacitidine], for which the “fiber score / MBP score” value in assay [1] (1 µM) stood at 0.686; in assay [1] (5 µM), 0.777. The figures for the myelination in assay [2] (1 µM) and in assay [2] (5 µM) were 3.99 (inactive) and 12.8 (inactive), respectively.
Turning to `COc1cc(C)nc(-n2nc(C)cc2OC)n1` [Epirizole], the “fiber score / MBP score” value turned out to be 0.549 in assay [1] (1 µM) and 0.623 in assay [1] (5 µM). The myelination in assay [2] (1 µM) was -20.5 (inactive); in assay [2] (5 µM), -13.2 (inactive).
The like results for `CC(C)OC(=O)CCC/C=C\C[C@@H]1[C@@H](CC[C@@H](O)CCc2ccccc2)[C@H](O)C[C@@H]1O` [Latanoprost] were, in that order, 0.955, 0.853, -8.13 (inactive) and -8.74 (inactive).
The like results for `Clc1ccc2c(c1)C(N1CCNCC1)=Nc1ccccc1O2` [Amoxapine] were, in that order, 1.09, 0.185, 0.685 (inactive) and -23.6 (inactive).
As to `CN[C@H]1CC[C@@H](c2ccc(Cl)c(Cl)c2)c2ccccc21` [Sertraline], the “fiber score / MBP score” value in assay [1] (1 µM) turned out to be 0.689 ± 0.18; in assay [1] (5 µM), 3.18. For the same compound, the myelination in assay [2] (1 µM) is -5.38 (inactive); in assay [2] (5 µM), -24.9 (inactive).
The like results for `CCCCC1=NC2(CCCC2)C(=O)N1Cc1ccc(-c2ccccc2-c2nnn[nH]2)cc1` [Irbesartan] were, in that order, 0.679, 0.752, -12.8 (inactive) and -10.8 (inactive).
The like results for `CN1CCC[C@H]1c1cccnc1` [Nicotine] were, in that order, 0.761, 1.06, -10.1 (inactive) and 2.28 (inactive).
The like results for `COc1c(N2CCNC(C)C2)c(F)cc2c(=O)c(C(=O)O)cn(C3CC3)c12` (stereo not given) [Gatifloxacin] were, in that order, 0.508, 0.609, -17 (inactive) and -14.2 (inactive).
In the case of `Cc1ccc(N(CC2=NCCN2)c2cccc(O)c2)cc1` [Phentolamine], the “fiber score / MBP score” value in assay [1] (1 µM) came to 0.701; in assay [1] (5 µM), 0.56. In addition, the results for the myelination in assay [2] (1 µM) and in assay [2] (5 µM) were -21.8 (inactive) and -26.1 (inactive), respectively.
The like results for `CNCCC=C1c2ccccc2CCc2ccccc21` [Nortriptyline] were, in that order, 0.847, 1.93, -1.74 (inactive) and 54.7 (active).
Take `CC1(C)S[C@@H]2[C@H](NC(=O)COc3ccccc3)C(=O)N2[C@H]1C(=O)O` [Penicillin V]: the “fiber score / MBP score” value in assay [1] (1 µM) was 0.881; in assay [1] (5 µM), 0.734. Further, the myelination was -3.1 (inactive) in assay [2] (1 µM) and -3.83 (inactive) in assay [2] (5 µM).
For the compound `Cc1cnc(C(=O)NCCc2ccc(S(=O)(=O)NC(=O)NC3CCCCC3)cc2)cn1` [Glipizide], the “fiber score / MBP score” value amounted to 1.13 in assay [1] (1 µM) and 0.658 in assay [1] (5 µM). Further, the myelination was 2.75 (inactive) in assay [2] (1 µM) and -12.8 (inactive) in assay [2] (5 µM).
For `CCCCNC(=O)NS(=O)(=O)c1ccc(C)cc1` [Tolbutamide], the results for the “fiber score / MBP score” value in assay [1] (1 µM) and in assay [1] (5 µM) were 0.923 and 0.898, respectively. Besides, the myelination is -1.85 (inactive) in assay [2] (1 µM) and -4.03 (inactive) in assay [2] (5 µM).
The like results for `CC(C)NCC(O)COc1ccc(COCCOC(C)C)cc1` (stereo not given) [Bisoprolol] were, in that order, 0.546, 0.728, -58.3 (inactive) and -38.2 (inactive).
The like results for `Cc1cccc(Nc2ccncc2S(=O)(=O)NC(=O)NC(C)C)c1` [Torsemide] were, in that order, 0.837, 0.949, -11.6 (inactive) and -4.35 (inactive).
For the compound `Clc1ccc2nsnc2c1NC1=NCCN1` [Tizanidine], the “fiber score / MBP score” value was 0.796 in assay [1] (1 µM) and 0.443 in assay [1] (5 µM). Also, the myelination in assay [2] (1 µM) was -26.5 (inactive); in assay [2] (5 µM), -54.3 (inactive).
The like results for `COc1c(N2C[C@@H]3CCCN[C@@H]3C2)c(F)cc2c(=O)c(C(=O)O)cn(C3CC3)c12` [Moxifloxacin] were, in that order, 0.766, 0.689, -12.3 (inactive) and -17.6 (inactive).
With `c1cnc(N2CCN(Cc3ccc4c(c3)OCO4)CC2)nc1` [Piribedil], the “fiber score / MBP score” value in assay [1] (1 µM) was 0.774; in assay [1] (5 µM), 0.712. Besides, the figures for the myelination in assay [2] (1 µM) and in assay [2] (5 µM) were -24.5 (inactive) and -35.6 (inactive), respectively.
